# The source made the active and inactive calls.
# Key:
# [1] = compound effects on lung adenocarcinoma cell viability – A549, calcein-AM fluorescence, 48 h, basal, profiling panel (AID 1162); conditions: higher = more signal
# [2] = compound effects on differentiated 3T3-L1 adipocyte viability – cell-based, 3T3-L1 adipocytes, calcein-AM fluorescence, 48 h, basal, profiling panel (AID 1163); conditions: 3T3-L1 adipocytes viability, higher = more signal
# [3] = compound effects on hepatocellular carcinoma cell viability – HepG2, calcein-AM fluorescence, 48 h, basal, profiling panel (AID 1164); conditions: higher = more signal
# [4] = compound effects on multiple myeloma cell viability – MM1S, calcein-AM fluorescence, 48 h, basal, profiling panel (AID 1165); conditions: higher = more signal
# [5] = calcein-AM signal in unstimulated myeloma cells – cell-based, calcein-AM fluorescence, 48 h, PK04 Diversity Set, profiling panel (AID 1166); conditions: RPMI8226 myeloma viability, higher = more signal;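 also: cells grown under basal conditions without added stimulus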
# [6] = JC-1 mitochondrial signal, unstimulated HepG2 cells – cell-based, JC-1 fluorescence, 24 h, 100 nL compound, profiling panel (AID 1167); conditions: HepG2 mitochondrial potential, higher = more signal
# [7] = JC-1 mitochondrial signal, unstimulated adipocytes – cell-based, JC-1 fluorescence, 3T3-L1 adipocytes, 24 h, 100 nL compound, profiling panel (AID 1168); conditions: JC-1 mitochondrial fluorescence, higher = more signal, called active from +8 up or from −8 down
# [8] = JC-1 mitochondrial signal, unstimulated myeloma cells – cell-based, JC-1 fluorescence, RPMI8226, 24 h, 100 nL compound, profiling panel (AID 1169); conditions: JC-1 mitochondrial potential fluorescence, higher = more signal
# [9] = JC-1 mitochondrial signal, unstimulated MM1S myeloma – cell-based, JC-1 fluorescence, 24 h, 100 nL compound, profiling panel (AID 1170); conditions: MM1S mitochondrial potential, higher = more signal
# [10] = resazurin metabolic signal in A549 cells – cell-based, resazurin fluorescence, 24 h, PK04 Diversity Set, profiling panel (AID 1171); conditions: A549 viability, higher = more signal, called active from +8 up or from −8 down
# Also: test concentration not given here.
SMILES,z-score [1],z-score [2],z-score [3],z-score [4],z-score [5],z-score [6],z-score [7],z-score [8],z-score [9],z-score [10]
Cc1ccc(S[C@]2(C(=O)NCCCN(C)C)CC(=O)N(C3CCCCC3)[C@@H]2c2ccc(CO)cc2I)cc1,-0.272,1.8,-4.31,-3.25,-3.08,1.8,0.794 (inactive),-0.644,-1.84,-0.835 (inactive)
CCCNC(=O)[C@@H]1c2ccccc2C(=O)N(C2CCCCC2)[C@H]1c1ccc(CO)cc1,0.285,-0.144,0.107,-0.524,0.0117,2.29,0.00608 (inactive),-0.192,-0.401,1.58 (inactive)
Cc1ccccc1C(O)C1C=CC2C(=O)N(c3ccccc3)C(=O)C2N1Nc1ccc(C#N)cc1 (stereo not given),0.916,-0.175,2.03,-0.113,0.0872,0.258,-1.55 (inactive),-0.472,0.99,0.682 (inactive)
O=C1c2ccccc2[C@](Cc2ccccc2I)(C(=O)O)[C@H](c2ccc(CO)cc2)N1C1CCCCC1,0.0699,2.82,-0.0275,0.832,-3.14,0.0952,-0.641 (inactive),-0.193,0.148,1.07 (inactive)
[N-]=[N+]=NCc1ccccc1C[C@]1(C(N)=O)N=C(c2ccc(OCCCO)cc2)O[C@H]1c1ccccc1CN=[N+]=[N-],-0.633,1.76,-1.35,-2.19,-3.71,1.89,0.575 (inactive),-0.937,-0.621,-1.97 (inactive)
C=CCC(OC(C)=O)[C@@H]1[C@@H](N(Cc2ccc(-c3ccccc3)cc2)C(=O)c2ccc(C)cc2)c2cc(OCCCO)ccc2N1C(=O)c1ccc(-c2ccccc2)cc1 (stereo not given in full),3.37,0.626,1.87,-0.732,0.887,4.05,1 (inactive),-0.454,1.22,2.47 (inactive)
Cc1ccc(S[C@]2(C(=O)NCCN3CCOCC3)CC(=O)N(C3Cc4ccccc4C3)[C@@H]2c2ccc(CO)cc2I)cc1,1.47,1.33,-0.0794,-3.23,-1.84,0.899,-0.211 (inactive),-0.993,-1.02,0.842 (inactive)
NC(=O)NCC#Cc1ccc2c(c1)[C@]1(C(=O)N2)[C@H](C(N)=O)[C@H]2C(=O)O[C@H](c3ccccc3)[C@H](c3ccccc3)N2[C@@H]1c1ccccc1OCCO,-1.23,0.634,-0.945,-0.211,-0.186,-1.01,-0.287 (inactive),-1.05,-0.386,0.79 (inactive)
CC(C)N1CC=CC23O[C@@H]4/C=C\CCCOC(=O)C4[C@H]2C(=O)N(CCO)[C@@H]3C1=O (stereo not given in full),1.63,0.472,0.499,1.37,0.629,1.42,2.1 (inactive),-0.442,0.776,1.39 (inactive)
C=CCC(OC(C)=O)[C@@H]1[C@@H](N(Cc2ccc(-c3ccccc3)cc2)C(=O)c2ccc(-c3ccccc3)cc2)c2cc(OCCCO)ccc2N1C(=O)Cc1ccc(OC)cc1 (stereo not given in full),-0.111,0.6,0.551,-0.769,-0.904,0.424,-0.972 (inactive),-0.0615,-0.142,0.78 (inactive)
CN(C)CCCC[C@@H]1NC(=O)[C@@H]2C[C@H](C(=O)O)[C@H](c3ccc(O)cc3)N2C1=O,-0.533,1.36,-1.03,-3.01,-0.102,1.26,0.292 (inactive),-0.0425,-0.971,-0.385 (inactive)
Cc1ccc(S[C@]2(C(=O)NC3CC3)CC(=O)N(Cc3cc(C(F)(F)F)cc(C(F)(F)F)c3)[C@@H]2c2ccc(CO)cc2)cc1,0.902,1.69,0.445,0.239,0.16,0.259,-0.472 (inactive),-0.718,-0.792,0.968 (inactive)
C=CCNC(=O)[C@H]1[C@@H]2C(=O)O[C@@H](c3ccccc3)[C@@H](c3ccccc3)N2[C@@H](c2ccccc2OCCO)[C@]12C(=O)N(C(=O)OCCOC)c1ccc(C#CCNC(N)=O)cc12,0.883,1.68,-0.127,-1.13,-0.66,0.208,1.39 (inactive),-0.711,-0.616,1.13 (inactive)
O=C1O[C@@H](c2ccccc2)[C@@H](c2ccccc2)N2[C@@H](c3ccccc3OCCO)[C@]3(C(=O)Nc4ccc(C#CC5=CCCCC5)cc43)[C@@H](C(=O)O)[C@H]12,-1,1.61,-0.992,-3.39,-4.65,-3.81,4.74 (inactive),-1.07,-0.999,0.289 (inactive)
O=C1C2C=CC(C(O)Cc3ccccc3)N(Nc3ccc([N+](=O)[O-])cc3)C2C(=O)N1c1ccccc1 (stereo not given),-0.356,-0.116,0.0181,0.568,-0.0631,-1.36,0.0226 (inactive),0.517,-0.876,0.007 (inactive)
CC(=O)NCCCC[C@@H]1NC(=O)[C@H]2C[C@@H](C(=O)NCCCCCCN(C)C)[C@@H](c3ccc(O)cc3)N2C1=O,-0.345,1.03,-1.23,-0.327,-0.551,-0.755,0.154 (inactive),0.669,0.116,-1.27 (inactive)

SMILES,z-score [1],z-score [2],z-score [3],z-score [4],z-score [5],z-score [6],z-score [7],z-score [8],z-score [9],z-score [10]
CCC(=O)[C@]12O[C@@]3([C@@H]4C(=O)OCC[C@@H]41)N(Cc1ccccc1)C(C)=C(C(=O)OC)[C@@H](c1ccccc1)N3C2=O,0.997,0.873,-0.356,0.0552,1.08,0.499,0.995 (inactive),-0.752,-0.226,0.26 (inactive)
O=C(CS)NCCCCCCNC(=O)[C@@H]1C[C@@H]2C(=O)N[C@@H](Cc3ccccc3)C(=O)N2[C@@H]1c1ccc(O)cc1,-0.401,0.861,-0.963,-0.0227,0.612,-1.67,-0.654 (inactive),-0.208,-0.716,-0.226 (inactive)
CO[C@H]1COC(=O)[C@@H](OCc2ccccc2)C=C[C@H](C)[C@@H](OC)COC(=O)[C@H](OCc2ccccc2)C=C[C@@H]1C,0.665,1.21,1.45,0.301,0.0913,1.6,0.382 (inactive),-0.262,2.82,1.76 (inactive)
C=C(CCCC)C(=O)CC[C@@H](OC(=O)c1cccnc1)c1cccc(OCCO)c1,1.17,0.977,-0.865,-3.38,-2.93,0.558,0.645 (inactive),-0.721,-1.68,0.468 (inactive)
CC(C)(C)OC(=O)CC[C@]1(C(=O)NCCN2CCOCC2)N=C(c2ccc(OCCCO)cc2)O[C@H]1c1ccccc1CN=[N+]=[N-],0.327,1.13,0.0133,1.31,-0.722,-0.131,0.289 (inactive),-0.0354,0.671,0.619 (inactive)
CC(=O)NCCCC[C@@H]1NC(=O)[C@@H]2C[C@H](C(=O)NCCCCCCN(C)C)[C@H](c3ccc(O)cc3)N2C1=O,-0.378,1.28,-1.04,-0.365,0.495,1.43,0.957 (inactive),0.641,0.925,0.318 (inactive)
COc1cccc([C@@H]2[C@@H](C)CC[C@H]3C(=O)N4[C@H](c5cccc(OC)c5)[C@@H](C)CC[C@H]4C(=O)N23)c1,2.04,0.512,0.761,0.656,1.34,1.51,0.891 (inactive),-0.395,1.13,1.51 (inactive)
C=C(/C(=C/C[C@@H](OC(=O)c1ccncc1)c1ccc(CO)o1)c1cnc2ccccc2c1)C(C)C,0.755,1.61,-0.993,-1.24,0.13,-0.75,0.03 (inactive),0.0616,0.627,0.382 (inactive)
CCCC=C(CCC)[C@@H](NS(=O)(=O)c1ccc(C(F)(F)F)cc1)c1ccc(-c2ccccc2)cc1,-0.91,-0.988,-0.396,-0.5,-2.65,0.285,0.33 (inactive),0.342,-1.15,2.3 (inactive)
O=C1c2ccccc2[C@](Cc2ccccc2I)(C(=O)NCc2ccccc2)[C@H](c2ccc(CO)cc2)N1Cc1ccccc1C(F)(F)F,0.582,1.06,0.185,-0.698,0.0474,1.11,0.789 (inactive),0.467,0.463,0.584 (inactive)
O=C1O[C@@H](c2ccccc2)[C@@H](c2ccccc2)N2[C@@H](c3ccc(O)cc3)[C@]3(C(=O)Nc4ccccc43)[C@@H](C(=O)N3CCN(c4ncccn4)CC3)[C@H]12,0.661,-0.957,1.15,-1.16,-1.77,-0.235,1.72 (inactive),-0.455,-0.618,-0.133 (inactive)
COCCOC(=O)N1C(=O)[C@@]2(c3ccccc31)[C@H](C(=O)N1CCc3cc(OC)c(OC)cc3C1)[C@H]1C(=O)O[C@H](c3ccccc3)[C@H](c3ccccc3)N1[C@@H]2c1ccccc1OCCO,1.57,1.3,-0.478,-1.2,-0.222,1.24,0.407 (inactive),-0.181,-0.238,0.725 (inactive)
Cc1ccc(N2C(=O)c3ccccc3[C@](C)(C(=O)NCC(C)C)[C@@H]2c2ccc(CO)cc2)nc1,-0.535,-0.672,-0.712,-0.359,0.256,-0.481,-0.74 (inactive),-0.0498,-0.634,0.606 (inactive)
CCN1C(C)=C(C(=O)OC)[C@@H](c2ccccc2)N2C(=O)[C@@]3(C(=O)OC)O[C@@]12[C@@H]1C(=O)N(c2ccccc2)C(=O)[C@@H]13,0.0365,1.67,-0.805,0.871,-0.892,0.564,1.17 (inactive),1.22,0.0907,0.677 (inactive)
CCCC=C(CCC)[C@@H](NC(=O)c1ccc(C(F)(F)F)cc1)c1ccccc1,-0.842,0.0679,-1.59,-2.51,-2.58,-2.98,-0.208 (inactive),-0.601,-1.13,-0.396 (inactive)

# Reference: PubChem BioAssay
